# From PubChem
# tim23-1 inh – growth inhibitors of tim23-1 mutant yeast, primary screen, luminescence, uHTS; S. cerevisiae tim23-1 growth, BacTiter-Glo luminescence, 24 h; inhibition, % at 20 µM; 330,000 compounds, 1.3% hits;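 active means growth inhibition of the mutant yeast at or above 50%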;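 further: temperature-sensitive mutant grown at 25 °C; plate controls were DMSO-treated mutant yeast for no effect and medium wells lacking yeast for full effect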
# NALP1 yeast inh – NALP1 inflammasome inhibitors in reconstituted yeast, colorimetric, S. cerevisiae, triplicate retest; 280,000 compounds, 0.61% hits; S. cerevisiae NALP1/ASC/caspase-1 growth, X-gal OD620, 72 h; inhibition, % at 10 µM; in the data active means inhibition mostly above about 24%, no sharp cut-off; inactive means mostly below about 32%
# SKKanGAS inh – S. pyogenes SKKanGAS growth inhibitors in kanamycin, primary screen, streptokinase expression inhibitor project, SKKanGAS strain, BacTiter-Glo luminescence. 6 h. inhibition, % at 7.5 µM. 300,000 compounds, 1.3% hits. AID 1662, 2009;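 active means mean replicate score, as percent of positive control median, at least 50; inconclusive means mean below 50 but one replicate at or above 50; inactive means mean and every replicate below 50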;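 further: strain carries kanamycin resistance gene driven by streptokinase promoter and grows in 40 µg/ml kanamycin; loss of luminescence reflects streptokinase promoter inhibition or plain growth inhibition; 0% = median of DMSO wells and 100% = positive control at its reference dose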
# NLRP3 yeast inh – NALP3 inflammasome inhibitors in reconstituted yeast, primary screen, luminescence, uHTS | Yeast reconstituted NLRP3/ASC/caspase-1, beta-gal luminescence, 24 h | 330,000 compounds, 0.39% hits | AID 2825, 2010 | inhibition, % at 10 µM;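 active means inhibition of 50% or more; inactive means inhibition below 50%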;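 further: plate controls were induced DMSO wells for no effect and uninduced yeast grown without galactose for full effect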
# TIM10 inh – growth inhibitors of isogenic TIM10 control yeast, primary screen, counter-screen for tim10-1 yeast inhibitor project, luminescence, uHTS; S. cerevisiae TIM10 strain growth, BacTiter-Glo luminescence, 24 h; inhibition, % at 10 µM; 330,000 compounds, 1.4% hits;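 active means inhibition of 40% or more at the single tested concentration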;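 further: wild-type TIM10 isogenic control strain grown at permissive 25 °C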
# tim10-1 inh – growth inhibitors of tim10-1 mutant yeast, primary screen, luminescence, uHTS. S. cerevisiae tim10-1 ts strain growth, BacTiter-Glo, 24 h. inhibition, % at 20 µM. 330,000 compounds, 2.2% hits;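 active means inhibition of at least 40%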;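 further: mutant grown at 25 °C; 0% = DMSO wells with yeast and 100% = wells holding no yeast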
# tim23-1 conf – tim23-1 mutant yeast growth inhibitors, confirmation, luminescence, single concentration | shares compounds with tim23-1 inh | S. cerevisiae tim23-1 growth, BacTiter-Glo luminescence, 24 h | inhibition, % at 20 µM | 4,400 compounds, 83% hits | AID 463218, 2010;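 active means inhibition above about 39% in either of two replicate wells at 20 µM, limit read from the data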;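 further: temperature-sensitive tim23-1 mutant grown at 25 °C; 0% = DMSO wells with yeast and 100% = medium wells without yeast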
# The depositor's hits bear a star; ? = inconclusive; / = no result shown. In the library only some 4.9% were active in any assay of this set; here they are far more common.
SMILES,tim23-1 inh,NALP1 yeast inh,SKKanGAS inh,NLRP3 yeast inh,TIM10 inh,tim10-1 inh,tim23-1 conf
Cc1ccc(OCCCN2C(=O)C(=O)c3cccc(C)c32)cc1,52.7*,-1.5,-7.1,18.9,17.8,26.4,62.5*
O=c1[nH]c(CCl)nc2cc(-c3ccc(F)cc3)sc12,59.5*,7.9,10.3,-2.7,35.5,21.2,57.5*
Cc1cccc(C(=O)OCC(=O)NCc2ccco2)c1,-8.7,/,/,8.8,0.5,-14.2,/
O=Cc1cccnc1SCc1ccccc1,57.2*,/,8.8,8.7,14.7,17.0,61.3*
O=C(CN1C(=O)C(=O)N(Cc2ccccc2)C1=O)Nc1ccc(OC(F)F)cc1,18.7,/,/,9.7,3.6,9.4,/
COc1ccc(CCNC(=O)CSc2nnc3ccc(-c4ccccn4)nn23)cc1,11.8,/,43.8,-0.8,6.5,13.1,/
CCOC(=O)c1cn(-c2ccccc2)nc1-c1ccncc1,51.3*,-3.2,/,-1.5,34.9,38.1,46.5*
CCOC(=O)c1c(NC(=O)C2C3CCC(O3)C2C(=O)O)sc(C)c1-c1ccc(C)cc1 (configuration not stated),11.7,-2.4,7.0,-0.4,10.3,16.5,/
O=C(NC(=S)Nc1ccc(Br)cc1)C1CCC1,56.8*,-6.5,-3.0,33.6,10.2,26.8,34.4
O=C(NC(=S)NCc1ccccc1)C1CCCCC1,54.8*,14.5,14.1,41.6,13.1,20.2,26.2
Cc1ccc(CN2CCN(/N=C/c3cc(Br)cc(Br)c3O)CC2)cc1,59.3*,14.0,2.5,25.8,11.6,25.1,58.9*
O=C(NC(=S)NCc1ccccc1)c1ccc(Br)o1,61.4*,2.7,0.8,36.9,9.4,29.2,26.1
Cn1c(=O)c2c(nc(CN3CCc4ccccc4C3)n2Cc2cccc(Cl)c2)n(C)c1=O,51.3*,/,13.2,-3.8,36.1,37.2,54.4*
NS(=O)(=O)c1ccc(N2N=C(c3ccccc3)CC2c2cccc(Br)c2)cc1 (configuration not stated),52.2*,/,/,/,13.1,34.9,33.2
Cc1nc2ccc([N+](=O)[O-])cc2[nH]1,11.8,20.3,-8.2,-1.6,-8.0,0.9,/
O=C(Nc1ccc(Br)c(Cl)c1)C1CC1,62.6*,45.0*,2.5,21.4,32.4,1.9,55.9*
Cc1ccc(C(=O)Oc2cccc(NC(=O)c3ccccc3)c2)cc1C,31.3,21.6,-15.2,34.0,10.7,16.9,/
CCN1CCCC1CNC(=O)c1cc2c(C)nc3ccccc3c2o1 (configuration not stated),23.6,10.7,0.7,-0.2,3.4,6.2,/
CC(C)/C=C/CN1CCCC(N2CCN(c3cccc(Cl)c3)CC2)C1 (configuration not stated),-60.2,14.9,1.4,28.7,-16.3,-90.8,/
OCCC1CN(Cc2cc(F)ccc2F)CCN1CCCc1ccccc1 (configuration not stated),3.1,15.7,0.3,10.2,-0.5,0.5,/
N=C1/C(=C\c2coc3ccccc3c2=O)C(=O)N=C2SC=CN12,64.8*,/,20.0,-9.4,8.1,21.7,70.9*
CCC(C)c1ccc(NC(=O)CN(C)CC(=O)Nc2cccc(OC)c2)cc1 (configuration not stated),20.2,7.5,-4.8,13.1,8.0,-2.9,/
O=C(NC(=S)NN1CCOCC1)c1cc(Br)ccc1Cl,-4.9,/,/,22.2,2.2,1.7,/
Cc1nn(-c2ccccc2)c(C)c1/C=N/NC(=O)c1cc(C23CC4CC(CC(C4)C2)C3)[nH]n1,52.6*,23.4,64.3*,22.2,31.8,23.6,47.2*
N#Cc1ccc(CN2CCN(C(=O)CNC(=O)Cc3ccccc3)CC2)cc1,4.3,/,/,6.5,3.2,16.3,/
SMILES,tim23-1 inh,NALP1 yeast inh,SKKanGAS inh,NLRP3 yeast inh,TIM10 inh,tim10-1 inh,tim23-1 conf
COc1ccc(NC(=O)CCNS(=O)(=O)c2cc(Br)cnc2N)c(OC)c1,9.1,-4.0,1.9,-3.9,7.6,20.6,/
Cc1ccc2c(c1)COc1c3ccc(C(=O)NC(C)C)cc3nn1-2,51.1*,11.2,-8.0,19.5,32.4,27.7,47.8*
CN(Cc1ccc(F)cc1)C(=O)c1cc(S(=O)(=O)N2CCCCC2)ccc1N1CCOCC1,9.7,/,/,11.6,4.4,-7.8,/
Cc1[nH]n(-c2ccccc2)c(=O)c1C(c1cccc([N+](=O)[O-])c1)c1c(C)[nH]n(-c2ccccc2)c1=O,56.4*,5.3,-2.7,-32.8,38.3,34.3,60.2*
CN(C)S(=O)(=O)c1cc(NC(=O)COC(=O)CC2CC3CCC2C3)ccc1Cl (configuration not stated),11.3,/,/,-11.1,1.1,-5.9,/
Oc1ccc(-c2nc3ccccc3s2)cc1,69.4*,9.4,13.9,37.1,30.2,35.9,63.9*
O=C(NC(=S)Nc1ccc(F)c(Cl)c1)C1CC1,54.1*,-1.0,0.9,27.4,6.7,29.2,32.6
COc1ccc(-c2cc(CCC(=O)N3CCN(c4cc(C)ccc4C)CC3)[nH]n2)cc1,44.1,/,/,/,21.4,16.4,/
Cc1ccc(/C=N/NC(=O)c2cc3c(ccc4ccccc43)o2)o1,56.5*,21.1,-7.4,48.1,14.0,-33.3,46.1*
Cn1c(=O)c2c(SCc3cccnc3)nc(C3CC3)nc2n(C)c1=O,50.4*,-13.8,-9.7,11.5,12.7,20.7,42.5*
COc1ccc(CNC(=O)c2cc3c(s2)CN(Cc2ccccc2)C3)cc1,0.7,10.6,-0.9,7.4,-10.4,24.5,/
COc1ccccc1N1CCN(C(=O)c2ccc(-c3ccc(Cl)cc3)o2)CC1,51.7*,/,/,22.5,36.3,36.9,48.0*
CC(C)(C)c1csc(N/N=C/c2ccc(O)cc2)n1,57.4*,2.8,12.8,33.4,23.6,30.0,39.5
c1ccc(-c2csc(Nc3ccccn3)n2)cc1,50.4*,17.8,1.6,28.8,1.1,9.6,29.3
CCOc1ccccc1NC(=S)NC(=O)c1ccco1,54.1*,17.8,-2.2,-18.6,26.5,37.8,35.2
COc1ccc(CCNC(=O)C(=O)NCCC2CCCCN2S(=O)(=O)c2cccs2)cc1 (configuration not stated),22.1,/,-4.4,12.2,15.4,25.4,/
Cc1ccccc1CNC(=O)Nc1ccc(Cl)cc1,-3.5,/,2.4,25.0,-16.5,-9.5,/
